Reference: PubChem BioAssay (NCATS)
Values joined by “and” are separate entries in the source; they are usually repeats but may differ in a detail not shown here. Identical values can stand only once. Inconclusive results are not listed. Entries that show only a call come without a potency. Active and inactive are the calls of the source. Unless noted, the call rests on the fitted dose curve; in most records, active means well fitted curve in the direction sought with a large enough effect; inconclusive means small, poorly fitted or top-dose-only effect, or another doubt; inactive means no such curve, though single readings can be large; an effect the other way counts as inactive or inconclusive.

Key:
[1] = molecular target: M-phase phosphoprotein 8 (Homo sapiens) (UniProt Q99549); assay: qHTS Validation Assay for Inhibitors for MPP8 Chromodomain Interactions with Methylated Histone Tails (AID 488949);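 further: AlphaScreen signal from MPP8 chromodomain bound to biotinylated H3K9me3 peptide; top concentration of the series differs between compounds; nearly all actives have a fitted effect of over 55% in size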
Outline: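 MPP8 (50 nM) was preincubated with biotinylated H3(1-18)K9me3 peptide (50 nM) in PBS pH 7.4, 0.01% Tween-20 for 30 min at room temperature, then with compounds for 30 min; binding was detected by AlphaScreen.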

[2] = molecular target: Chromobox protein homolog 1 (Homo sapiens) (UniProt P83916); assay: qHTS Validation Assay for Inhibitors of HP1-beta Chromodomain Interactions with Methylated Histone Tails (AID 488953); further: nearly all actives have a fitted effect of over 50% in size; further: potency means the concentration at half of the fitted maximal effect
Chromobox protein homolog 1 (Homo sapiens), sequence (P83916 whole entry, looked up): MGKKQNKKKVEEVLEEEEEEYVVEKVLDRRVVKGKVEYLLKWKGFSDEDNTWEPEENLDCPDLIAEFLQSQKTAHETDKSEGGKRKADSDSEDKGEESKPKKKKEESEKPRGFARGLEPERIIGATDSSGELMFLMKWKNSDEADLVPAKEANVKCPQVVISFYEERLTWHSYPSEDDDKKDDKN
Outline: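 Compounds pinned into a preassembled complex of HP1-beta and trimethyl-K9 histone H3(1-18) biotin peptide (50 nM each; PBS pH 7.4, 0.01% Tween-20). After 30 min, bead-based AlphaScreen detection followed.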

[3] = molecular target: Methanococcus maripaludis chaperonin (MmCpn) (UniProt Q6LX38); assay: High-Throughput Screening for Modulators of Cytosolic Chaperonin Activity: MmCpn Primary Screen (AID 488978);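 further: 50 nM MmCpn enzyme hydrolysing 30 µM ATP at 37 °C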
Methanococcus maripaludis chaperonin (MmCpn), sequence (Q6LX38 1-543): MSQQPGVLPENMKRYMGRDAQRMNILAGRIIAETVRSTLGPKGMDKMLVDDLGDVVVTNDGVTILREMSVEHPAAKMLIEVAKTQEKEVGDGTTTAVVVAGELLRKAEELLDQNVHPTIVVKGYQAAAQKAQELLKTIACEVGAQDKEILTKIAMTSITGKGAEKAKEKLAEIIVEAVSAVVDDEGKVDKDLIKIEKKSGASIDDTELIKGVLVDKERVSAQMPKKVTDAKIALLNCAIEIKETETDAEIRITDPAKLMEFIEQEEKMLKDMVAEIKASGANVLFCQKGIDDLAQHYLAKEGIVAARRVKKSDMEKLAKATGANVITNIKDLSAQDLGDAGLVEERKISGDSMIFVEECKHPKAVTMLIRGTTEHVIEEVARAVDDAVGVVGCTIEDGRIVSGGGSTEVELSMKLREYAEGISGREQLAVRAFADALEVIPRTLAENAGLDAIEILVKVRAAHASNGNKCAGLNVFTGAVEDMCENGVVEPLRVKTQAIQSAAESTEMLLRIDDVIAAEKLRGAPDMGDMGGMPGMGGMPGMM
Outline: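 MmCpn (50 nM final) was preincubated with compound 5 min at RT, then 30 uM ATP (final) was added and the reaction ran 10 min at 37C. ADP produced was detected by Transcreener HTRF (ex 320 nm; em 590/665 nm).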

[4] = molecular target: D(1A) dopamine receptor (Homo sapiens) (UniProt P21728); assay: HTS Assay for Allosteric Agonists of the Human D1 Dopamine Receptor: Primary Screen for Potentiators (AID 488982)
D(1A) dopamine receptor (Homo sapiens), sequence (P21728 whole entry, looked up): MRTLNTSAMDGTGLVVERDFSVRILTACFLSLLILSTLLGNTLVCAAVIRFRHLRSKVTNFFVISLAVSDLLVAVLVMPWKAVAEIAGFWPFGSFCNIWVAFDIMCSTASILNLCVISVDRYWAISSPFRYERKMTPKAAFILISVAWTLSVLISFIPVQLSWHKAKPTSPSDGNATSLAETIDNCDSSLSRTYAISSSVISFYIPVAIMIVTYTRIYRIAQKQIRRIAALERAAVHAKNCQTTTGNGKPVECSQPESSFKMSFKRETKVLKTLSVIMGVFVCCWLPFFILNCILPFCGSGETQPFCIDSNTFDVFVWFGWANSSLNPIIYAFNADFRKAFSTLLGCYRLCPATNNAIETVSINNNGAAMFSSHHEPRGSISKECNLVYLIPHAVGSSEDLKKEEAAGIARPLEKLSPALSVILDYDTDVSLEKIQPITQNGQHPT
Outline: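 Tetracycline-induced HEK293 Trex D1 cells with forced coupling to calcium, loaded with no-wash calcium dye; kinetic fluorescence read 180 s after compound addition for agonism, then a further 180 s after an EC20 dopamine challenge for potentiation.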

[5] = molecular target: D(1A) dopamine receptor (Homo sapiens) (UniProt P21728); assay: HTS Assay for Allosteric Agonists of the Human D1 Dopamine Receptor: Primary Screen for Antagonists (AID 488983);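 further: calcium flux response to an EC80 dopamine challenge measured with no-wash dye; nearly all actives have a fitted effect of over 65% in size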; further: potency means the concentration at half of the fitted maximal effect
Outline: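 In this primary screen, compounds are applied to calcium-dye-loaded HEK293 T-REx cells with force-coupled D1 expression induced overnight at 30 C. An EC80 of dopamine follows the 180 s compound phase, and calcium is monitored for a further 180 s.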

[6] = Validation screen for small molecules that induce genotoxicity in human embryonic kidney (HEK293T) cells expressing luciferase-tagged ELG1 (AID 493106)
Outline: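 In this validation screen, increased ELG1-luciferase signal flags compounds causing genetic stress. HEK293T reporter cells are treated 16 hr (37 °C, 5% CO2), developed with ONE-Glo for 30 min at room temperature, and imaged on a CCD-based reader.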

[7] = molecular target: ATPase family AAA domain-containing protein 5 (Homo sapiens) (UniProt Q96QE3); assay: Validation screen for small molecules that inhibit ELG1-dependent DNA repair in human embryonic kidney (HEK293T) cells expressing luciferase-tagged ELG1 (AID 493107); further: nearly all actives have a fitted effect of over 70% in size; further: potency means the concentration at half of the fitted maximal effect
ATPase family AAA domain-containing protein 5 (Homo sapiens), sequence (Q96QE3 whole entry, looked up, the tested form may be a part): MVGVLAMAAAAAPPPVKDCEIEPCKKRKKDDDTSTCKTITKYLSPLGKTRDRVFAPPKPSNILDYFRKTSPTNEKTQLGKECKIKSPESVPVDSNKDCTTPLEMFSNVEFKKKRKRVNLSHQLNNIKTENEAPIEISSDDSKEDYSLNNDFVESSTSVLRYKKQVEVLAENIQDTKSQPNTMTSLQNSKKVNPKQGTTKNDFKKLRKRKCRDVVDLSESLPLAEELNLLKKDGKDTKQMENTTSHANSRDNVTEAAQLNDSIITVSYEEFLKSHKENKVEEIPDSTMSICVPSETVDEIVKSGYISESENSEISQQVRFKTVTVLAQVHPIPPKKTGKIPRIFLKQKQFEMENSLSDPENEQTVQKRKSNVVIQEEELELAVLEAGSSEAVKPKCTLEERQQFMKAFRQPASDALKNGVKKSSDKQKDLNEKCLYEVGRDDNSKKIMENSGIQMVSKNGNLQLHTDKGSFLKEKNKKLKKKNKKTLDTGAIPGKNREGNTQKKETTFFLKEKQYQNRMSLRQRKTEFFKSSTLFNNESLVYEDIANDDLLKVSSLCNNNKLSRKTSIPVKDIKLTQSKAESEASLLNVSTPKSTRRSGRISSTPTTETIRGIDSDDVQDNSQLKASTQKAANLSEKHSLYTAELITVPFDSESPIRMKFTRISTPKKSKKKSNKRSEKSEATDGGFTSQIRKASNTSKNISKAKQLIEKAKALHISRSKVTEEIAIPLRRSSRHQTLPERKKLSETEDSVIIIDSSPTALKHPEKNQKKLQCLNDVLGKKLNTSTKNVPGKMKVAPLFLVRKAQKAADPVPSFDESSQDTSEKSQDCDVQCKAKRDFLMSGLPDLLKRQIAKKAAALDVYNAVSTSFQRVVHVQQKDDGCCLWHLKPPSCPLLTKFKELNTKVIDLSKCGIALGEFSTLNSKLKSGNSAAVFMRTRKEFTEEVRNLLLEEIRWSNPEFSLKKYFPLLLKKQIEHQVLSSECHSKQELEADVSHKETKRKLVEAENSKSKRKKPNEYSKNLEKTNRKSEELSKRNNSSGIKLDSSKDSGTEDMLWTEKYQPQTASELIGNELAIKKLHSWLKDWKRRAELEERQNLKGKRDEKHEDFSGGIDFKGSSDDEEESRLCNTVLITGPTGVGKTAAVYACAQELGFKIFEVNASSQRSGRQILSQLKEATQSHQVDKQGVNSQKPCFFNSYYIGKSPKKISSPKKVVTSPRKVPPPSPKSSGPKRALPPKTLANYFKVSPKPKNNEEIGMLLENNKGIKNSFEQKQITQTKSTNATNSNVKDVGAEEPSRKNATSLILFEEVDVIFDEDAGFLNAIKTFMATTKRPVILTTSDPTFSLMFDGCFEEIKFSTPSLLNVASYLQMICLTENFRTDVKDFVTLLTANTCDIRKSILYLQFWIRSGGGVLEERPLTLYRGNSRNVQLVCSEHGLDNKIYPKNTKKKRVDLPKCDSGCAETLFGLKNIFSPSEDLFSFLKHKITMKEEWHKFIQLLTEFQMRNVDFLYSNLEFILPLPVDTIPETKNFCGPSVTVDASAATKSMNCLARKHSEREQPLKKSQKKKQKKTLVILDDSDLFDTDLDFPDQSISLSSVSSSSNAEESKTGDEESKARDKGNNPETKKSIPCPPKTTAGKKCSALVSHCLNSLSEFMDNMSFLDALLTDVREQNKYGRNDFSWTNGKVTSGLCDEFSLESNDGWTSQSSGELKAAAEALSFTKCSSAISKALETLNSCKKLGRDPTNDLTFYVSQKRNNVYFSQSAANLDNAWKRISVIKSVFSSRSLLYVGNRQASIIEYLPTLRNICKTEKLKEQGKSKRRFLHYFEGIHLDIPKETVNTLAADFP
Outline: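 Compounds reducing 5-fluorouridine-driven ELG1-luciferase signal in HEK293T cells were scored; exposure lasted 16 hr at 37 °C with luminescence detected via ONE-Glo.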

[8] = Nrf2 qHTS screen for inhibitors: Validation (AID 493153; active means well fitted inhibition curve with a large enough effect in the main read-out, with a control signal flat, not every such curve was filed as active); settings: viability change: measured here: cytotoxicity max response
Outline: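 In this counterscreened reporter format, each well gives two signals: CellTiter-Fluor fluorescence for cytotoxicity and ARE-luciferase luminescence for Nrf2 function. A549 ARE_Fluc cells in 5% FBS OPTI-MEM were exposed to compound titrations for 18-24 h.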

[9] = qHTS for Inhibitors of Cell Surface uPA Generation: Validation Assay (AID 493164);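 further: RAW 264.7 macrophage cells exposed to compound for 18 h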
Outline: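 Compounds are titrated over seven points (2.45 nM–38.3 uM final) onto pre-plated RAW 264.7 cells and incubated for 18 h. Retained intracellular ATP, measured with ATP-Lite, indicates blocked lethal factor entry.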

[10] = molecular target: Galactokinase (Homo sapiens) (UniProt P51570); assay: qHTS Validation Assay for Inhibitors of Human Galactokinase (GALK) (AID 493189)
Galactokinase (Homo sapiens), sequence (P51570 whole entry, looked up): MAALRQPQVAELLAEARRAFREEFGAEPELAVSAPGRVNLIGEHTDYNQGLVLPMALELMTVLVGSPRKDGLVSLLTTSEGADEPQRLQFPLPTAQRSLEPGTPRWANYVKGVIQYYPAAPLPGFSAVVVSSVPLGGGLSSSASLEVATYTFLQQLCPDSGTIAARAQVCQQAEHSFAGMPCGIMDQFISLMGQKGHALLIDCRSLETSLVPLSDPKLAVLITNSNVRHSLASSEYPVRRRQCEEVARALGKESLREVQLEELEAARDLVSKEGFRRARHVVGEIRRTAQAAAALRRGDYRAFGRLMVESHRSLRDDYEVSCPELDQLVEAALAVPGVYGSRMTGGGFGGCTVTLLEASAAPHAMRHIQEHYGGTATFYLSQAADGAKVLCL
Outline: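 GALK (5 nM) with 35 uM ATP and 100 uM galactose in HEPES pH8.0, MgCl2, NaCl, DTT, BSA; 1 h at room temperature. Residual ATP read by Kinase-Glo Plus luminescence after 10 min.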

[11] = Validation screen for small molecules that induce DNA re-replication in SW480 colon adenocarcinoma cells (AID 504364)
Outline: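 Hoechst-stained SW480 nuclei, imaged at 405 nm excitation after 48 hr compound exposure, were counted for elevated DNA content as the re-replication signal.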

[12] = molecular target: Peptidyl-prolyl cis-trans isomerase NIMA-interacting 1 (Homo sapiens) (UniProt Q13526); assay: qHTS Validation Assay to Find Inhibitors of Pin1 (AID 504536; active means well fitted inhibition curve with a large enough effect in the polarisation, with a control signal flat, not every such curve was filed as active; the % refers to the polarisation)
Peptidyl-prolyl cis-trans isomerase NIMA-interacting 1 (Homo sapiens), sequence (Q13526 whole entry, looked up): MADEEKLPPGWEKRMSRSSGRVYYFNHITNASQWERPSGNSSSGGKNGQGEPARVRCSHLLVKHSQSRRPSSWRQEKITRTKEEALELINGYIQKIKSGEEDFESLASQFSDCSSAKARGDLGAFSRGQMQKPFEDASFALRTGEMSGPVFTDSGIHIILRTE
Outline: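 Fluorescence polarization competition: compounds (titration) displace HiFluor-488-labeled Pin1-1b peptide from Pin1 (0.3 uM final) in pH 7.5 HEPES buffer with DTT, 10 min at room temperature; %Activity normalized to no-enzyme wells, curves fitted.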

[13] = molecular target: Phosphoglycerate kinase, glycosomal (Trypanosoma brucei brucei) (UniProt P07378); assay: qHTS Validation Assay to Find Inhibitors of Phosphoglycerate Kinase (AID 504547)
Phosphoglycerate kinase, glycosomal (Trypanosoma brucei brucei), sequence (P07378 whole entry, looked up): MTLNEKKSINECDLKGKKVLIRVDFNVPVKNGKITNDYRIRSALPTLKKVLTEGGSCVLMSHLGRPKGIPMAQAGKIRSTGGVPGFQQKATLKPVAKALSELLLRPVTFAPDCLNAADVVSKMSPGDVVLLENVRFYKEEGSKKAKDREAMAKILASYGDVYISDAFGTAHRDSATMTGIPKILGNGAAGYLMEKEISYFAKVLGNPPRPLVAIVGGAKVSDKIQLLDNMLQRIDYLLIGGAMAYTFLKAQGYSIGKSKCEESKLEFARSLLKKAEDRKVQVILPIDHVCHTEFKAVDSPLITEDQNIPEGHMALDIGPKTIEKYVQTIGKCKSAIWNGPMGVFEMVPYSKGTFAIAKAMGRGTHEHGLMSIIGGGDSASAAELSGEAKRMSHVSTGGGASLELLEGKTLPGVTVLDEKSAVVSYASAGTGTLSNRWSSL
Outline: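 Compounds are pinned into the substrate/PGK mixture, and GAPDH (100nM final) is added to start the reaction by producing 1,3-BPG. After 60 minutes at room temperature, Kinase-Glo Plus is added and luminescence is measured 10 minutes later.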

[14] = Inducers of the Endoplasmic Reticulum Stress Response (ERSR) in human glioma: Validation (AID 504836)
Outline: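 Stably transfected U87-MG glioma cells carrying a GRP78-based luciferase sensor; 16 h compound incubation. Luminescence end-point read 10 min after Bright-Glo addition at room temperature.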

[15] = molecular target: Thyrotropin-releasing hormone receptor (Homo sapiens) (UniProt P34981); assay: qHTS for Small Molecule Agonists and Allosteric Enhancers of Human TRH Receptor: Validation Screen for Agonists (AID 493127;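 active means calcium activation more than 3 SD above the typical response in the agonist read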;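 further: intracellular calcium rise by fluo-8 fluorescence before TRH EC20 addition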); settings: TRH receptor agonist cell assay; at 2 µM; stronger effect = higher value
Thyrotropin-releasing hormone receptor (Homo sapiens), sequence (P34981 whole entry, looked up): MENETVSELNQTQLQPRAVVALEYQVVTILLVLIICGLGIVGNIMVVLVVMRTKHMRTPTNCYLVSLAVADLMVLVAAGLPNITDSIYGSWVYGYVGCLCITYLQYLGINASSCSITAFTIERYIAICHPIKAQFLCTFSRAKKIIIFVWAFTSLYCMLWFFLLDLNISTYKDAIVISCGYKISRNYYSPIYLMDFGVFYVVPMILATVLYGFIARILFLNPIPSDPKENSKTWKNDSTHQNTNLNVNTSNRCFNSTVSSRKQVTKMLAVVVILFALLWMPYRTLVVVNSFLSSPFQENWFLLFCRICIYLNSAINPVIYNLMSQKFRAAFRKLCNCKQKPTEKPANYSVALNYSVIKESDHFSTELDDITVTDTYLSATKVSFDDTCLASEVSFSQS
Outline: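 Kinetic fluorescence assay of agonist-induced calcium release: overnight-plated TRHR cells, room-temperature fluo-8 loading, baseline then compound addition with per-second reads.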

[16] = molecular target: phosphoglycerate mutase (Leishmania major) (UniProt Q4Q090); assay: qHTS Validation Assay to Find Inhibitors of Phosphoglycerate Mutase (AID 504548);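 further: end-point luminescence from Kinase-GloPlus after the PGAM reaction; series mostly up to about 58 µM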
phosphoglycerate mutase (Leishmania major), sequence (Q4Q090 1-553): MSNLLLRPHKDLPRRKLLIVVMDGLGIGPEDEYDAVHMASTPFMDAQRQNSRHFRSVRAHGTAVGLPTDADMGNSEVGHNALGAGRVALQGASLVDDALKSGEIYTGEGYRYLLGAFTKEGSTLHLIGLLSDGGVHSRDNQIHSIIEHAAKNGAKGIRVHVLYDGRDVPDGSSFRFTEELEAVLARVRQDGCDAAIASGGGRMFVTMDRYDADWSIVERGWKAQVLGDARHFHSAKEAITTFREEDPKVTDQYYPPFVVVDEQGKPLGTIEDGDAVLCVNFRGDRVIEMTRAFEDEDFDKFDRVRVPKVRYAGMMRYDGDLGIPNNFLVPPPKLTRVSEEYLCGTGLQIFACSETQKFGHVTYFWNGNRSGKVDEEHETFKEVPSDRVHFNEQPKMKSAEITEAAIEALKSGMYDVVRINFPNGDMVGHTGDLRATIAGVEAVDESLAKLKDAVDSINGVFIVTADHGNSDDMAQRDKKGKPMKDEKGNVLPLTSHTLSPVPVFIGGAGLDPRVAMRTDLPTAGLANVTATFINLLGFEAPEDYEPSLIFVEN
Outline: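 Inhibition of L. major PGAM was assessed by Kinase-GloPlus luminescence following a 45-minute room-temperature reaction with enzyme at 1.25nM final.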

[17] = molecular target: Transient receptor potential cation channel subfamily V member 1 (Homo sapiens) (UniProt Q8NER1); assay: HTS Assay for Compounds that Act as Enhancers of the Vanilloid Receptor 1 (AID 488979)
Outline: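 TRPV1 cells loaded with Fluo-8 calcium dye; compound added and Ca2+ signal (ex 480/em 520 nm) followed 3 min, then capsaicin at EC20 added and read 2 more min to detect enhancement.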

[18] = molecular target: Tyrosyl-DNA phosphodiesterase 1 (Homo sapiens) (UniProt Q9NUW8); assay: Confirmation Assay for Inhibitors of Tyrosyl-DNA Phosphodiesterase (TDP1) (AID 489007); settings: recombinant human TDP1 enzymatic activity, dose-response; further: potency means the concentration at half of the fitted maximal effect; nearly all actives have a fitted effect of over 40% in size
Outline: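 Loss of AlphaScreen signal reports Tdp1 cleavage of a dual-labelled DNA substrate. Conditions: 1 nM E. coli-derived enzyme, 15 nM substrate, 15 min compound preincubation, 5 min reaction, 10 min bead incubation, all at room temperature.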

Row | SMILES | Potency [1] | Potency [2] | outcome [3] | outcome [4] | Potency [5] | outcome [6] | Potency [7] | outcome [8] | viability change [8] | outcome [9] | outcome [10] | outcome [11] | outcome [12] | outcome [13] | Potency [14] | activation [15] | outcome [16] | outcome [17] | Potency [18]
1 | C[N+]1(C)C2CCC1CC(OC(=O)C(CO)c1ccccc1)C2 (stereo not drawn) | inactive | inactive | inactive | inactive | inactive | inactive | inactive | inactive | 9.4% and 1.15% | inactive | inactive | inactive | inactive | inactive | inactive |  |  |  | 
2 | CCCN(CCC)[C@@H]1CCc2ccc(O)cc2C1 | inactive | inactive | inactive | inactive | 10000 nM (active) | inactive | inactive | inactive | 2.19% | inactive | inactive | inactive | inactive | inactive | inactive | 0.938% (inactive) |  |  | 
3 | C[C@]12CCC3C(CC[C@H]4C[C@H](O)CC[C@]34C)C1CC[C@@H]2C(=O)CO (stereo partly drawn) | inactive | inactive | inactive | inactive | inactive | inactive | inactive |  |  | inactive | inactive | inactive | inactive | inactive | inactive | 1.56% (inactive) | inactive |  | 
4 | CS(=N)(=O)CC[C@H](N)C(=O)O (stereo partly drawn) | inactive |  | inactive | inactive | inactive | inactive | inactive | inactive | 3.11% | inactive | inactive | inactive | inactive | inactive | inactive | 0.312% (inactive) |  |  | 
5 | CC1=NN=C(c2ccc(N)cc2)c2cc3c(cc2C1)OCO3 | inactive | inactive | inactive | inactive | inactive | inactive | inactive | inactive | -4.5% | inactive | inactive | inactive | inactive | inactive | inactive | 0.438% (inactive) |  |  | 
6 | CCCN1CCC[C@H](c2cccc(O)c2)C1 | inactive | inactive |  | inactive | inactive | inactive | inactive | inactive | 1.24% | inactive | inactive | inactive |  | inactive | inactive | 2.19% (inactive) | inactive |  | 
7 | COC(=O)[C@@H](N)CCCN=C(N)N[N+](=O)[O-] | inactive | inactive | inactive | inactive | inactive | inactive | inactive | inactive | -8.47% | inactive |  |  | inactive | inactive | inactive |  |  |  | 
8 | CCCN(CCC)C1CCc2ccc(O)cc2C1 (stereo not drawn) | inactive | inactive | inactive | inactive |  | inactive | inactive | inactive | -3.98% | inactive | inactive | inactive | inactive | inactive | inactive | -5.19% (inactive) |  |  | 
9 | O=C(O)Cc1cnc[nH]1 | inactive |  | inactive | inactive | inactive | inactive | inactive | inactive | -0.284% | inactive | inactive | inactive | inactive | inactive | inactive | 0.875% (inactive) |  |  | 
10 | CNCCc1c[nH]c2ccc(O)cc12 | inactive |  | inactive | inactive | inactive | inactive | inactive | inactive | 1.11% | inactive | inactive | inactive | inactive | inactive | inactive | 1.06% (inactive) |  |  | 
11 | CNCCc1ccc(O)c(O)c1 | inactive |  | inactive | inactive | 251 nM (active) | inactive | inactive | inactive | 0.688% | inactive | inactive |  | inactive |  | inactive | -0.25% (inactive) |  | inactive | 
12 | CC[C@@]1(O)C(=O)OCc2c1cc1n(c2=O)Cc2cc3ccccc3nc2-1 | inactive |  | inactive | inactive | inactive | inactive | 461 nM (active) |  |  | inactive | inactive | inactive | inactive | inactive | inactive | -0.188% (inactive) |  |  | 
13 | CC(=O)[C@H]1CCC2C3CC[C@H]4C[C@H](O)CC[C@]4(C)C3CC[C@@]21C (stereo partly drawn) | inactive | inactive | inactive | inactive | inactive | inactive | inactive | inactive | -0.378% | inactive | inactive | inactive |  | inactive | inactive | -6% (inactive) | inactive |  | 
14 | C[C@]12N[C@H](Cc3ccccc31)c1ccccc12 | inactive | 7.5 nM (active) | inactive | inactive | inactive | inactive | inactive | inactive | 0.285% | inactive | inactive | inactive | inactive | inactive | inactive |  |  |  | 
15 | CCn1cc(C(=O)O)c(=O)c2cc3c(cc21)OCO3 |  | 6.7 nM (active) |  |  |  |  |  |  |  |  |  |  |  |  |  |  |  |  | 
16 | C[N+](C)(C)CC(=O)O |  |  |  |  |  |  |  |  |  |  |  |  |  |  |  |  |  | inactive | 
17 | CC(=O)[O][Hg][c]1ccccc1 |  |  |  |  |  |  |  |  |  |  |  |  |  |  |  |  |  |  | 10000 nM (active)
18 | Cc1nc(-c2ccc(-c3ccc(C(=O)N4CCc5cc6c(cc54)C4(CCN(C)CC4)CO6)cc3)c(C)c2)no1 |  |  |  |  |  |  |  |  |  |  |  |  |  |  |  | 1.44% (inactive) |  |  | 
19 | CN[C@@H](C)[C@H](O)c1ccccc1 |  |  |  |  |  |  |  |  |  |  |  |  |  |  |  | 3.19% (inactive) |  |  | 
